# Laboratory results reported in the supplement of paper PMC3334620.
# In all, about 33,000 sequences were measured (“E-score (-0.5 to 0.5)”: median about -0.012, highest 2% from about 0.27 on). The full list was thinned out, with the highest values kept by preference.
# Molecular target: T1, Vhr1 (UniProt P40522)
# T1 sequence: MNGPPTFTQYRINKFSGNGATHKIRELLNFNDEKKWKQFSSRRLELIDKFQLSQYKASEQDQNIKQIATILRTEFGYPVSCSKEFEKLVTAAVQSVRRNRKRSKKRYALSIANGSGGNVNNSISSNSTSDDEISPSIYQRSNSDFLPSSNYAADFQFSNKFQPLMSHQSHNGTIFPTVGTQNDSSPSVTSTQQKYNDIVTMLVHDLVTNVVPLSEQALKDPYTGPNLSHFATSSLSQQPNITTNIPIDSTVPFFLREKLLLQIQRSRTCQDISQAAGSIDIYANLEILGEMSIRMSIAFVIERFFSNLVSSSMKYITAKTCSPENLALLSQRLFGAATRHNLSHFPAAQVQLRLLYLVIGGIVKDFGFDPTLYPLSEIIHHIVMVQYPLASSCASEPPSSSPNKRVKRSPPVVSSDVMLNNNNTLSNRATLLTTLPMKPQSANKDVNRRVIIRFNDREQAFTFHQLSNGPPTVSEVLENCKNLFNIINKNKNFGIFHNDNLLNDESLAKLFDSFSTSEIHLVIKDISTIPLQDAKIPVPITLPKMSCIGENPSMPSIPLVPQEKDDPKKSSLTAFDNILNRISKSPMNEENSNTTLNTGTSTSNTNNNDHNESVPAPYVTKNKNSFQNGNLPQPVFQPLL
# Experiment: PBM E-score (8-mer binding enrichment) (E-score (-0.5 to 0.5)); higher = stronger / more preferred TF binding
# Settings: protein concentration: 200 nM; construct: GST-full length
# Procedure: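 Universal 'all 10-mer' protein binding microarrays (Agilent AMADID 015681) probed with GST-tagged S. cerevisiae TFs (full-length or DBD) made by in vitro transcription/translation (PURExpress), about 100-200 nM. Bound TF was detected with fluorescent anti-GST. Each ungapped 8-mer (which stands for itself and its reverse complement) is scored by the PBM enrichment score (E-score), a modified Wilcoxon-Mann-Whitney statistic from -0.5 to +0.5, computed with the Universal PBM Analysis Suite. Scale: above 0.35 generally sequence-specific binding.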
row,Sequence,PBM E-score
1,GTTCTTGA,-0.0686
2,AGTCAGCA,0.346
3,CAATCACG,0.211
4,AACGAATC,0.125
5,CAGGAGTA,-0.00382
6,GCCTAACA,0.026
7,CATGACTA,0.458
8,CCTCAGTC,0.0647
9,CTACTTCC,-0.0528
10,GGATAACC,-0.112
11,GGAAGTCA,0.282
12,AAGACTAC,0.122
13,ACGAGTCC,0.0781
14,CTGATACA,0.0817
15,GCAGTGGC,0.0117
16,AACGAGTA,0.134
17,AGGAGTCC,0.165
18,CTCACTGA,0.14
19,GAAGTCAC,0.269
20,ACTAATCG,0.251
21,TCCCCCCA,-0.233
22,CAGAACAG,0.066
23,CGATGGGA,-0.0641
24,AAAGCGTA,-0.183
25,AAACCCGC,0.0774

row,Sequence,PBM E-score
1,GCTACTCC,-0.145
2,CGCGACGC,-0.00297
3,CACCAGAC,0.309
4,ATGAATCG,0.214
5,TAAAGGCA,-0.226
6,GGGGGTGA,0.132
7,CCTCATGC,0.0272
8,ACACTTTA,-0.0402
9,GCTGCGCC,0.0437
10,AGTCATCC,0.464
11,GAAATTTA,-0.157
12,CGACCCCC,-0.261
13,GGTGAGGA,0.00616
14,GAGTGCGC,-0.0251
15,CCCTATCC,-0.0379
16,GTGCAAAC,-0.0932
17,GAATCACA,0.341
18,CGAGTCTA,-0.0817
19,ATTCGATG,0.0921
20,CATTCGCC,0.00808
21,GCATATGA,0.19
22,ATGTAGTA,0.0473
23,AATCACTA,0.267
24,ACACAGCG,0.312
25,AACATCGG,0.0341

row,Sequence,PBM E-score
1,GACTACCA,0.306
2,AAGATTCG,0.0242
3,AAGTGTGT,0.0443
4,CACGCGTA,-0.0315
5,ACGACTTC,0.0846
6,CCGAGTAA,0.0614
7,CCACACAG,0.165
8,ATGCTCAG,0.141
9,GTGATATA,0.0452
10,CGTCTCGC,-0.0775
11,ATCGGTGA,0.181
12,CCGGACTC,0.303
13,GTTCATGA,0.142
14,AGATCCCT,-0.142
15,CCATCCTC,0.0474
16,CCTCCCCC,-0.19
17,CGCGGGAA,0.105
18,AATCTAGA,-0.14
19,GAGTACTC,0.345
20,AGACTACA,0.17
21,ATTGGCCG,-0.13
22,CTGACTTA,0.187
23,GTAGTTGA,0.277
24,GGATATGA,0.289
25,CCGATTTC,-0.129

row,Sequence,PBM E-score
1,ACTACACG,0.221
2,ACAACGCT,0.0591
3,ACGAGTCT,0.0718
4,AGGGTCAC,-0.0656
5,CTCCTCTA,-0.189
6,ATGAAGTG,-0.149
7,ATCGTCAT,0.134
8,AAGTACTC,0.0478
9,ACGTTGAC,0.0527
10,GGAGTCTA,0.0135
11,GCTAGTTA,0.00532
12,GGGAACCA,0.176
13,ATGTGTTA,0.195
14,CCGGAGGC,-0.141
15,CAACCGCG,0.3
16,ATGGCTCA,0.293
17,GTCAATCA,0.221
18,GACACACC,0.28
19,ACAGCCTA,0.0389
20,AAGACTCA,0.317
21,ACATGAGC,0.0844
22,GGAAGAAC,0.0668
23,GAGGATAA,0.0571
24,CACTCATA,0.179
25,TAGAGTCA,0.355

row,Sequence,PBM E-score
1,CTTATACC,-0.0429
2,ATGGGCTG,0.198
3,CGTTAGAA,-0.323
4,AACACACG,0.00318
5,ACGTTCGC,-0.141
6,ACCCAGGC,0.302
7,ACCATGAC,0.307
8,ACCCAGCT,0.0775
9,GCGCTCAC,0.0509
10,CACGCAGG,-0.0242
11,TCTGGTCA,0.0764
12,ATAGGGTC,0.197
13,CAGACGGC,-0.0191
14,CGAATCAG,0.344
15,ACCAGTCA,0.298
16,CACACAAA,0.124
17,AAGAAAGC,-0.174
18,ACACGACA,0.0664
19,CTGGCTCA,0.28
20,CGAAGTCA,0.203
21,ATCTGTTA,-0.0428
22,AAAGACGC,-0.154
23,AGAATCAG,0.283
24,GGGACTGA,-0.174
25,ATAATATG,0.206

row,Sequence,PBM E-score
1,CGGGAGTA,0.00502
2,CGAGTCCA,-0.0942
3,ACTCACAA,0.286
4,CATGATCC,0.213
5,TCTTTCCA,-0.157
6,ATCAGGCC,-0.0546
7,ACCGGACG,0.283
8,ATCACTGA,0.136
9,GCGAGTCA,0.455
10,ATGGTATC,0.287
11,ATGCATAG,0.013
12,AGGCGTGA,0.019
13,GAGACTTA,-0.164
14,GGTCATAC,0.0467
15,AGAACACT,0.108
16,GCGATTGA,-0.121
17,GTACTTCA,0.114
18,CACACCTG,0.207
19,ATTCGGTG,0.106
20,CCGAATGC,-0.0649
21,CTATGGCA,-0.132
22,ACGATTCA,0.112
23,CCTGAGTA,0.205
24,ATCATTAG,0.148
25,CCACCTCG,-0.085

row,Sequence,PBM E-score
1,AGTCGGCG,0.293
2,CACTCGCC,0.147
3,CATGTCTC,0.294
4,GAGTGTTA,0.00822
5,ATTAGTCA,0.381
6,ACCAGTCC,-0.0311
7,CAGATAAG,-0.0755
8,ACCTCCAT,0.0255
9,GCACACCC,0.139
10,ATGGTAGG,0.104
11,CGTAATCC,-0.104
12,ACTCGCGG,0.209
13,AACCTGAG,-0.0364
14,GACTCCAA,0.237
15,GCAATGAC,0.103
16,AGTCAGAG,0.386
17,CACAGACC,0.307
18,AGTCGGAA,0.293
19,CGATTTTA,-0.0769
20,ACTCACCC,0.391
21,CGCTTAAC,-0.225
22,GCCACCCC,-0.0413
